Laboratory results published in the supplement of paper PMC10849652.
About 8,800 targets were measured; listed, in parts, are those with a hit and a random draw of the rest. About 0.5% of all pairs of compound and target were hits. Unmarked numbers belong to inactive results.

What was measured:
Assay in all cases: log2 fold change, soluble protein after heating vs DMSO (PISA); higher = thermal stabilisation; K562 lysate, 10 uM; active = over 0.2 and 3.5 SD of the protein, either way, in both replicates (recomputed)
[1] = compound: C1=CC=C(C=C1)[C@H](COC2=CC3=C(C=C2)NC(=O)N3)NC(=O)C4=CC=CN(C4=O)CC5=CC(=C(C=C5)F)F
Procedure, shortened: (§1)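 Values give the log-two fold change in thermal stability against solvent controls, from duplicates. Crude K562 extract at 1 mg/mL protein, made by dounce homogenisation in PBS pH 7.4 with 1 mM MgCl2, was treated with 10 μM compound for 30 min. After 3 min heating across 48°C-58°C, aliquots were pooled, adjusted to 0.5% NP-40 at 4°C and centrifuged at 21,000xg for 90 min. The supernatant was measured by TMTpro 16plex LC-MS/MS with channel sums equalised.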

[2] = compound: CC1=C(SC2=C1C(=N[C@H](C3=NN=C(N32)C)CC(=O)N)C4=CC=C(C=C4)Cl)C
Procedure, shortened: as §1

[3] = compound: CC1=C2C(=CC=C1)N=C(N(C2=O)C3=CC=CC=C3C)CN4C=NC5=C(N=CN=C54)N
Procedure, shortened: as §1

[4] = compound: Cc1sc2c(c1C)C(c1ccc(Cl)cc1)=N[C@@H](CC(=O)OC(C)(C)C)c1nnc(C)n1-2
Procedure, shortened: as §1

[5] = compound: c1ccc([C@@H]2C[C@H]2NC2CCNCC2)cc1
Procedure, shortened: as §1

ACACB (UniProt O00763)
log2 fold change [1]: -0.018 | log2 fold change [2]: 0.002 | log2 fold change [3]: 0.01 | log2 fold change [4]: 0.074 | log2 fold change [5]: 0.014

ACAT1 (UniProt P24752)
log2 fold change [1]: -0.007 | log2 fold change [2]: 0.029 | log2 fold change [3]: -0.016 | log2 fold change [4]: 0.031 | log2 fold change [5]: 0.024

AKT2 (UniProt P31751)
log2 fold change [1]: 0.011 | log2 fold change [2]: 0.003 | log2 fold change [3]: 0.031 | log2 fold change [4]: 0.02 | log2 fold change [5]: 0.028

ASB6 (UniProt Q9NWX5)
log2 fold change [1]: 0.012 | log2 fold change [2]: 0.125 | log2 fold change [3]: 0.005 | log2 fold change [4]: 0.016 | log2 fold change [5]: 0.028

ANXA11 (UniProt P50995)
log2 fold change [1]: 0.23 (active) | log2 fold change [2]: 0.028 | log2 fold change [3]: 0.015 | log2 fold change [4]: 0.015 | log2 fold change [5]: 0.002

APOBEC3C (UniProt Q9NRW3)
log2 fold change [1]: -0.003 | log2 fold change [2]: 0.032 | log2 fold change [3]: 0.013 | log2 fold change [4]: 0.014 | log2 fold change [5]: -0.062

AKR1B1 (UniProt P15121)
log2 fold change [1]: 0.015 | log2 fold change [2]: 0.066 | log2 fold change [3]: 0.059 | log2 fold change [4]: -0.146 | log2 fold change [5]: -0.049

APEX1 (UniProt P27695)
log2 fold change [1]: 0.055 | log2 fold change [2]: 0.007 | log2 fold change [3]: -0.007 | log2 fold change [4]: 0.086 | log2 fold change [5]: 0.131

AKAP8 (UniProt O43823)
Sequence of UniProt O43823 (O43823 whole entry, looked up): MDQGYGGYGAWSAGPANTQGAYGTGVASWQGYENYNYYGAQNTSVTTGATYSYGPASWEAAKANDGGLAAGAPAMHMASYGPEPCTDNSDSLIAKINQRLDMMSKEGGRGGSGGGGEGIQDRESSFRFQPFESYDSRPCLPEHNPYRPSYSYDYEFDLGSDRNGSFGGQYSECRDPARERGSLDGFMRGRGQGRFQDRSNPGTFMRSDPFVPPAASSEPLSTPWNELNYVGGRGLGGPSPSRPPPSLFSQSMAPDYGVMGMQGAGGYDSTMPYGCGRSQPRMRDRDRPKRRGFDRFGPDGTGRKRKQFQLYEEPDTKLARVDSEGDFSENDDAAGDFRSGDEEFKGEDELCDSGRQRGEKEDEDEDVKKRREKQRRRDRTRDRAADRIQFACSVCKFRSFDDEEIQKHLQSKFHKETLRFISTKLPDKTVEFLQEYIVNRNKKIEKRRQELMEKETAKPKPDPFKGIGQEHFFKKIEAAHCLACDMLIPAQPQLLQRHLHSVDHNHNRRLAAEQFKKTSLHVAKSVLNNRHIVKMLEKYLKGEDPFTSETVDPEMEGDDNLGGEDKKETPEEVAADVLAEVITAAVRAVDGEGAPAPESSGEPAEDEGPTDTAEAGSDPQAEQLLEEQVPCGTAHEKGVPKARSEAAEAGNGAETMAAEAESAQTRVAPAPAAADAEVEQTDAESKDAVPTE
log2 fold change [1]: -0.02 | log2 fold change [2]: 0.073 | log2 fold change [3]: -0.016 | log2 fold change [4]: -0.009 | log2 fold change [5]: -0.014

AIMP2 isoform 2 (UniProt Q13155)
log2 fold change [1]: 0.182 | log2 fold change [2]: 0.029

ANKRD54 (UniProt Q6NXT1)
log2 fold change [1]: 0.011 | log2 fold change [2]: -0.04 | log2 fold change [3]: 0.038 | log2 fold change [4]: -0.042 | log2 fold change [5]: -0.024

AIFM2 (UniProt Q9BRQ8)
log2 fold change [1]: 0.668 (active) | log2 fold change [2]: 0.008 | log2 fold change [3]: 0.039 | log2 fold change [4]: -0.007 | log2 fold change [5]: -0.1

ACIN1 isoform 5 (UniProt Q9UKV3)
log2 fold change [1]: -0.002 | log2 fold change [2]: 0.019 | log2 fold change [3]: 0.013 | log2 fold change [4]: -0.01 | log2 fold change [5]: 0.012

APAF1 (UniProt O14727)
log2 fold change [1]: -0.013 | log2 fold change [2]: 0.004 | log2 fold change [3]: 0.022 | log2 fold change [4]: 0.012 | log2 fold change [5]: 0.02

AIMP1 isoform 2 (UniProt Q12904)
log2 fold change [1]: -0.033 | log2 fold change [2]: 0.01 | log2 fold change [3]: 0.006 | log2 fold change [4]: 0.029 | log2 fold change [5]: 0.044

ALDH5A1 isoform 2 (UniProt P51649)
log2 fold change [1]: -0.029 | log2 fold change [2]: -0.018 | log2 fold change [3]: -0.017 | log2 fold change [4]: 0.004 | log2 fold change [5]: 0.075

AMD1 (UniProt P17707)
log2 fold change [1]: -0.027 | log2 fold change [2]: 0.01 | log2 fold change [3]: -0.017 | log2 fold change [4]: 0.005 | log2 fold change [5]: -0.019

ANXA2 isoform 2 (UniProt P07355)
log2 fold change [1]: 0 | log2 fold change [2]: -0.005 | log2 fold change [3]: -0.019 | log2 fold change [4]: 0.024 | log2 fold change [5]: 0.02

ADK, A0A5F9ZH76
log2 fold change [1]: -0.136 | log2 fold change [2]: 0.197

AMMECR1 (UniProt Q9Y4X0)
log2 fold change [1]: -0.014 | log2 fold change [2]: 0.019 | log2 fold change [3]: 0.064 | log2 fold change [4]: -0.007 | log2 fold change [5]: 0.036

ACAA1 (UniProt P09110)
log2 fold change [1]: -0.004 | log2 fold change [2]: 0.007 | log2 fold change [3]: -0.005 | log2 fold change [4]: 0.046 | log2 fold change [5]: -0.003

AKR1C2 (UniProt P52895)
log2 fold change [1]: -0.012 | log2 fold change [2]: 0.047 | log2 fold change [3]: 0.047 | log2 fold change [4]: -0.184 | log2 fold change [5]: -0.107

AGL (UniProt P35573)
log2 fold change [1]: 0.022 | log2 fold change [2]: 0.028 | log2 fold change [3]: 0.036 | log2 fold change [4]: 0.035 | log2 fold change [5]: 0.086

ARL1 (UniProt P40616)
Sequence of UniProt P40616 (P40616 whole entry, looked up): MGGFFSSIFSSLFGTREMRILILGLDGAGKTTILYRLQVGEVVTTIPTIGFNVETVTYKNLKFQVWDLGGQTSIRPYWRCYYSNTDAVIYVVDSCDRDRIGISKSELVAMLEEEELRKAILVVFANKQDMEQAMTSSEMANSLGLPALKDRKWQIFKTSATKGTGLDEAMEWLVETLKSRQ
log2 fold change [1]: 0.094 | log2 fold change [2]: 0.023 | log2 fold change [3]: 0.051 | log2 fold change [4]: -0.026 | log2 fold change [5]: 0.026

AP4B1 (UniProt Q9Y6B7)
log2 fold change [1]: 0.02 | log2 fold change [2]: 0.063 | log2 fold change [3]: -0.025 | log2 fold change [4]: 0.093 | log2 fold change [5]: 0.03

ALDH2 (UniProt P05091)
log2 fold change [1]: 0.029 | log2 fold change [2]: -0.028 | log2 fold change [3]: -0.022 | log2 fold change [4]: -0.018 | log2 fold change [5]: 0.01

ALDH6A1 (UniProt Q02252)
Sequence of UniProt Q02252 (Q02252 whole entry, looked up): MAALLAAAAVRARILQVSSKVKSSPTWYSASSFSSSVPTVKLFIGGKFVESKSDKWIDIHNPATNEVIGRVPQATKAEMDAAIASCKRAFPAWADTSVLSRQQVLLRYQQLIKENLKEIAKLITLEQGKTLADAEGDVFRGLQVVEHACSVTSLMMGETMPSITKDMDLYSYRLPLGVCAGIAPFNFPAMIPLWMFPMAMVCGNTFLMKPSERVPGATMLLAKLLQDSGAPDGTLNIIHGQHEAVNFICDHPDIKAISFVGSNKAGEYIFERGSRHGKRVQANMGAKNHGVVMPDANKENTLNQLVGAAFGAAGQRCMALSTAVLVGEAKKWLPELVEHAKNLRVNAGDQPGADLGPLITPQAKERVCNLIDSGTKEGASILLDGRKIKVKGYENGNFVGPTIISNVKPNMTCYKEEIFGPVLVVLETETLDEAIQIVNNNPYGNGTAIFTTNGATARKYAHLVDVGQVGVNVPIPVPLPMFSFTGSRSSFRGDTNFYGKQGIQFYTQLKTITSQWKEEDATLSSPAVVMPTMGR
log2 fold change [1]: 0.011 | log2 fold change [2]: -0.111 | log2 fold change [3]: 0 | log2 fold change [4]: 0.02 | log2 fold change [5]: -0.061

ABCA3 (UniProt Q99758)
Sequence of UniProt Q99758 (Q99758 whole entry, looked up): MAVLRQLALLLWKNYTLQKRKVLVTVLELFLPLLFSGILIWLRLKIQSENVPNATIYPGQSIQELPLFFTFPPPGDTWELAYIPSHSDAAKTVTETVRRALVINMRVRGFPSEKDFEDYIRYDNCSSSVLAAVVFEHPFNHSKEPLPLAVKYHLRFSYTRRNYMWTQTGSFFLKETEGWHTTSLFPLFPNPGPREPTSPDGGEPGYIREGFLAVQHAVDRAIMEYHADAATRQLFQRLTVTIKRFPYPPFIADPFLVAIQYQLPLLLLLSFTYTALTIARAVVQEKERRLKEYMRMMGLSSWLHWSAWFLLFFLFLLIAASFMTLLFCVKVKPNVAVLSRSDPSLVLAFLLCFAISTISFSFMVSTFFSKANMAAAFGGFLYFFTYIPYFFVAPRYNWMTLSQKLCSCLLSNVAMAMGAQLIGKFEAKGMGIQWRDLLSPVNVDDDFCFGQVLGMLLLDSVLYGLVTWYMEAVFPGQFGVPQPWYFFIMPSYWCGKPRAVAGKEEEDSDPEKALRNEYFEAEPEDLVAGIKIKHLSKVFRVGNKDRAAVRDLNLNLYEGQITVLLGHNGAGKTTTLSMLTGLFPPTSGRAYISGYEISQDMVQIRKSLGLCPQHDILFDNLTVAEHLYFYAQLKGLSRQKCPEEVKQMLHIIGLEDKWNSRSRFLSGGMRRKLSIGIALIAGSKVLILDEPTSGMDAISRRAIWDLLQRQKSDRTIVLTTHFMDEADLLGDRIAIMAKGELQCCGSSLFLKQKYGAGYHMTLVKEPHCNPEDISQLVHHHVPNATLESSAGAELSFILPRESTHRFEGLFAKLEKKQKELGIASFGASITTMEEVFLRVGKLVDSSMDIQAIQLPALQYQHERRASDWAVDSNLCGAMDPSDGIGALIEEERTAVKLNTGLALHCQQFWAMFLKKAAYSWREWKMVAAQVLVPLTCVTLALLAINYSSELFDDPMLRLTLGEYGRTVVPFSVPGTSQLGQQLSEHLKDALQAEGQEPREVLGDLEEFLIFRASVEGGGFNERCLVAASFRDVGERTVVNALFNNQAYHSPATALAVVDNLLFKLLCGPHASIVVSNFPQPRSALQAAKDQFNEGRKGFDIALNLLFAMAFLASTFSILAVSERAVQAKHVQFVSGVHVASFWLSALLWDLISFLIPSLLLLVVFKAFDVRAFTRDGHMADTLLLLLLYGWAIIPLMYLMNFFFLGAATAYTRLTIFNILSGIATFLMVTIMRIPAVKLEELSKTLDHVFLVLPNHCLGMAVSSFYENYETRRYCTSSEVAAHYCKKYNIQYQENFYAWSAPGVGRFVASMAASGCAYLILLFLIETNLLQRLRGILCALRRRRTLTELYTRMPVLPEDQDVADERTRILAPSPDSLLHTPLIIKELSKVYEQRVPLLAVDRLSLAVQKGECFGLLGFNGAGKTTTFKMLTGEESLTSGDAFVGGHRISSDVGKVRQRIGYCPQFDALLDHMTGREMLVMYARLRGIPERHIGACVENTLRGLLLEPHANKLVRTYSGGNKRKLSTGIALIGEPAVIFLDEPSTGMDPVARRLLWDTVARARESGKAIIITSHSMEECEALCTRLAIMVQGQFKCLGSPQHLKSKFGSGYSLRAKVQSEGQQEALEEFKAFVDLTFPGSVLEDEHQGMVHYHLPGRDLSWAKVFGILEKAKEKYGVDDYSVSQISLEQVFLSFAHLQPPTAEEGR
log2 fold change [1]: 0.112 | log2 fold change [2]: 0.038 | log2 fold change [3]: 0.006 | log2 fold change [4]: -0.01 | log2 fold change [5]: -0.005

ACYP1 (UniProt P07311)
log2 fold change [1]: 0.019 | log2 fold change [2]: -0.026 | log2 fold change [3]: -0.036 | log2 fold change [4]: 0.022 | log2 fold change [5]: 0.052

ACIN1 (UniProt E7EQT4)
log2 fold change [1]: 0.04 | log2 fold change [2]: 0.015 | log2 fold change [3]: 0.037 | log2 fold change [4]: 0.032 | log2 fold change [5]: -0.118

ABHD13 (UniProt Q7L211)
log2 fold change [1]: 0.043 | log2 fold change [2]: -0.127 | log2 fold change [3]: 0.153 | log2 fold change [4]: -0.171 | log2 fold change [5]: -0.246

ADAR isoform 4 (UniProt P55265)
log2 fold change [1]: -0.188 | log2 fold change [2]: 0.116 | log2 fold change [3]: 0.035 | log2 fold change [4]: 0.005 | log2 fold change [5]: 0.032

ABHD11 (UniProt Q8NFV4)
log2 fold change [1]: 0.072 | log2 fold change [2]: -0.031 | log2 fold change [3]: 0.028 | log2 fold change [4]: -0.021 | log2 fold change [5]: -0.098

AMDHD2 isoform 3 (UniProt Q9Y303)
log2 fold change [1]: 0.049 | log2 fold change [2]: 0.016 | log2 fold change [3]: 0.031 | log2 fold change [4]: 0.037 | log2 fold change [5]: -0.043

AFF1 isoform 2 (UniProt P51825)
log2 fold change [1]: -0.109 | log2 fold change [2]: 0.133 | log2 fold change [3]: -0.006 | log2 fold change [4]: -0.087 | log2 fold change [5]: -0.118

ANKRD10 (UniProt Q9NXR5)
log2 fold change [1]: -0.131 | log2 fold change [2]: -0.027 | log2 fold change [3]: 0.025 | log2 fold change [4]: 0.06 | log2 fold change [5]: -0.019

ACADM isoform 2 (UniProt P11310)
log2 fold change [1]: -0.071 | log2 fold change [2]: -0.035 | log2 fold change [3]: 0.043 | log2 fold change [4]: 0.017 | log2 fold change [5]: 0.013

ANXA13 isoform 2 (UniProt P27216)
log2 fold change [1]: 0.058 | log2 fold change [2]: -0.041 | log2 fold change [3]: -0.048 | log2 fold change [4]: 0.17 | log2 fold change [5]: 0.011

ACSL1 (UniProt P33121)
log2 fold change [1]: -0.136 | log2 fold change [2]: 0.004 | log2 fold change [3]: 0.014 | log2 fold change [4]: 0.063 | log2 fold change [5]: 0.021

ALDH1B1 (UniProt P30837)
log2 fold change [1]: 0.143 | log2 fold change [2]: -0.021 | log2 fold change [3]: 0.006 | log2 fold change [4]: 0.049 | log2 fold change [5]: 0.019

ANLN (UniProt Q9NQW6)
log2 fold change [1]: 0.04 | log2 fold change [2]: -0.014 | log2 fold change [3]: 0.053 | log2 fold change [4]: 0.015 | log2 fold change [5]: 0.005

ARHGEF1 (UniProt M0QZR4)
log2 fold change [1]: -0.046 | log2 fold change [2]: 0.006 | log2 fold change [3]: -0.017 | log2 fold change [4]: -0.017 | log2 fold change [5]: 0.004

ARAF (UniProt P10398)
log2 fold change [1]: 0.012 | log2 fold change [2]: -0.002 | log2 fold change [3]: -0.078 | log2 fold change [4]: 0 | log2 fold change [5]: 0.002

ANKRD27 (UniProt Q96NW4)
Sequence of UniProt Q96NW4 (Q96NW4 whole entry, looked up): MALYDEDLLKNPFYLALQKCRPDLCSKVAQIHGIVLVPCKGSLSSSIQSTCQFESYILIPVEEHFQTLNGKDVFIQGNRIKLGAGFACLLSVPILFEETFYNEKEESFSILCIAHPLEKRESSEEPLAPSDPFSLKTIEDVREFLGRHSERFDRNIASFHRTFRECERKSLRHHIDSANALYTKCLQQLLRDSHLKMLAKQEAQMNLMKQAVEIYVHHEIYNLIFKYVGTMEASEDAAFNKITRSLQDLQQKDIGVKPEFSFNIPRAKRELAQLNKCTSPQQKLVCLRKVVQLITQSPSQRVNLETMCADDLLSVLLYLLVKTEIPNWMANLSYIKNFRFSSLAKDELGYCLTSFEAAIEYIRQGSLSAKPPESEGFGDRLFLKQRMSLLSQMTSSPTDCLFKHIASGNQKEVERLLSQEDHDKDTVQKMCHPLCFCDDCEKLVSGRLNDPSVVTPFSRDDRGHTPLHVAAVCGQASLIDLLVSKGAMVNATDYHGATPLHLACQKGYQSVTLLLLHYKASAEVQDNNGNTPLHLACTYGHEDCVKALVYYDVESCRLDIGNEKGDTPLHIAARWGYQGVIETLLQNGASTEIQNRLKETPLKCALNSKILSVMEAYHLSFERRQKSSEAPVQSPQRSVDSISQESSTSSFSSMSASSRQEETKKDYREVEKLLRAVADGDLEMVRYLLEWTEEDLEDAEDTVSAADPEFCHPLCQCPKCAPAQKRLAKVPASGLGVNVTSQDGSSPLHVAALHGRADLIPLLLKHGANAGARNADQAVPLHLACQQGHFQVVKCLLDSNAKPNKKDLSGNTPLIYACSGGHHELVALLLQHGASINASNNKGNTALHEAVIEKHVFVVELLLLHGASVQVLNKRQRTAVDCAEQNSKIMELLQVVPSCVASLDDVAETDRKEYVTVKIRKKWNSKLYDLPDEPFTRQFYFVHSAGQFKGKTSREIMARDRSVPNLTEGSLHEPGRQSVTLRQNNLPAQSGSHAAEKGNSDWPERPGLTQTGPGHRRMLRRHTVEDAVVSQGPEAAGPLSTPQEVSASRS
log2 fold change [1]: -0.025 | log2 fold change [2]: 0.022 | log2 fold change [3]: -0.011 | log2 fold change [4]: 0.042 | log2 fold change [5]: -0.002

ADAMTS5 (UniProt Q9UNA0)
Sequence of UniProt Q9UNA0 (Q9UNA0 whole entry, looked up): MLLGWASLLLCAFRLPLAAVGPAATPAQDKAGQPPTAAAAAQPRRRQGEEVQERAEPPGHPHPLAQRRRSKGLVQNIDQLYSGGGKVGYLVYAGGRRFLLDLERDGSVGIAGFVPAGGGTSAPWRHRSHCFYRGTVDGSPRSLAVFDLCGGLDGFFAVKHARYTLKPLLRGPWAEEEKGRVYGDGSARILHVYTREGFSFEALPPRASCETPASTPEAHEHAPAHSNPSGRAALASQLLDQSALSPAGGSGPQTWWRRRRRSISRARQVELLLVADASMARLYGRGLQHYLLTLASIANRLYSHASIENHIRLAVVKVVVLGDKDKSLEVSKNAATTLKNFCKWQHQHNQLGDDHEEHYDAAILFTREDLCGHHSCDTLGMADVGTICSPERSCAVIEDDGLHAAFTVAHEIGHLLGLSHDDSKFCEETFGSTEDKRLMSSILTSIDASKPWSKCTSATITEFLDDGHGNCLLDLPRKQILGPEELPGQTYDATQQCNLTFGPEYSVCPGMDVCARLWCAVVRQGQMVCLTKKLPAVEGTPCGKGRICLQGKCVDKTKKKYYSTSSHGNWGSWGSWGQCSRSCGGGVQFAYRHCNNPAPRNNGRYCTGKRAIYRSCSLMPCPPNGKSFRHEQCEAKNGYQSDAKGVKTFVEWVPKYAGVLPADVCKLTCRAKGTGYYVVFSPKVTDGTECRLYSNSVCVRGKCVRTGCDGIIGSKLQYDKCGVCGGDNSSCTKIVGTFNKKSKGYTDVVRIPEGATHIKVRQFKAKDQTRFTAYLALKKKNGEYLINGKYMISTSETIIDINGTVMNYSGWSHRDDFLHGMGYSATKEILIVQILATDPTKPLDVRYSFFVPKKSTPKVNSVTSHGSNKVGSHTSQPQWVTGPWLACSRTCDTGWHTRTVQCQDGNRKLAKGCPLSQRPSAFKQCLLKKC
log2 fold change [1]: 0.032 | log2 fold change [2]: 0.115 | log2 fold change [3]: 0 | log2 fold change [4]: -0.136 | log2 fold change [5]: -0.481 (active)

ALDH1A1 (UniProt P00352)
log2 fold change [1]: -0.032 | log2 fold change [2]: 0.006 | log2 fold change [3]: -0.028 | log2 fold change [4]: -0.011 | log2 fold change [5]: 0.045

ARAP1 (UniProt Q96P48)
log2 fold change [1]: 0.022 | log2 fold change [2]: -0.008 | log2 fold change [3]: 0.048 | log2 fold change [4]: 0.013 | log2 fold change [5]: -0.015

ABHD17B (UniProt Q5VST6)
log2 fold change [1]: 0.014 | log2 fold change [2]: 0.044 | log2 fold change [3]: -0.028 | log2 fold change [4]: -0.044 | log2 fold change [5]: -0.198

ARMC6 (UniProt Q6NXE6)
log2 fold change [1]: -0.046 | log2 fold change [2]: -0.012 | log2 fold change [3]: -0.017 | log2 fold change [4]: 0.003 | log2 fold change [5]: 0.043

ALKBH4 (UniProt Q9NXW9)
log2 fold change [1]: 0.011 | log2 fold change [2]: 0.025 | log2 fold change [3]: 0.032 | log2 fold change [4]: 0.01 | log2 fold change [5]: -0.017

AGPS (UniProt O00116)
log2 fold change [1]: -0.103 | log2 fold change [2]: 0.016 | log2 fold change [3]: 0.035 | log2 fold change [4]: 0.019 | log2 fold change [5]: -0.006

AP1G2 (UniProt O75843)
log2 fold change [1]: 0.082 | log2 fold change [2]: -0.09 | log2 fold change [3]: 0.016 | log2 fold change [4]: 0.028 | log2 fold change [5]: -0.099

APOB (UniProt P04114)
log2 fold change [1]: -0.009 | log2 fold change [2]: 0.039 | log2 fold change [3]: 0.023 | log2 fold change [4]: -0.168 | log2 fold change [5]: -0.109

ACLY (UniProt P53396)
log2 fold change [1]: 0.011 | log2 fold change [2]: 0.03 | log2 fold change [3]: 0.004 | log2 fold change [4]: 0.03 | log2 fold change [5]: 0.023
